Only a selection was taken, and hits are over-represented in it overall.
Sfp PPTase inh: qHTS Assay for Inhibitors of Bacillus subtilis Sfp phosphopantetheinyl transferase (PPTase); 4'-phosphopantetheinyl transferase ffp (Bacillus subtilis), Q9F4F7; Biochemical Sfp PPTase activity, qHTS; Potency, µM, inactives show largest response in the series, negative = inhibition, most hits filed as inhibitors; 3.5% of 310,000 active; AID 1490, 2009;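 also: the enzyme is Sfp with the accession as filed and its product quenches rhodamine fluorescence; 0% = enzyme reaction without inhibitor and -100% = no enzyme wells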
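Reaction rates are the 30-min fluorescence difference (ex 525, em 598 nm) in wells containing 15 nM Sfp, 5 uM rhodamine-CoA and 12.5 uM BHQ-2-YbbR at pH 7.6 with 10 mM MgCl2.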
ALOX12 inh: Primary qHTS assay for inhibitors of human arachidonate 12S-lipoxygenase (ALOX12): Round 2; Potency, µM (doses to about 108 µM), for inactives: at the highest dose activity change, negative = inhibition, actives largely listed as inhibitors; 1.1% of 580,000 active; purified 12hLO, xylenol orange hydroperoxide absorbance; also: % is scaled to controls: 0 for no effect and ±100 for the full control effect
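Purified human 12hLO at 150 nM in 25 mM Hepes, 0.01% Triton X-100, pH 7.0, preincubated 15 min at room temperature with compound. Reaction started with 40 uM arachidonic acid, 30 min at room temperature. Hydroperoxide measured by Fe-xylenol orange, 573/405 nm absorbance ratio.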
Glioma ERSR ind: qHTS for Inducers of the Endoplasmic Reticulum Stress Response (ERSR) in Human Glioma: qHTS. AID 602332, 2012. Potency, µM, inactives show at the highest dose activation, most hits filed as activators. 0.02% of 420,000 active. U87-MG GRP78 promoter luciferase reporter, 16 h; also: series mostly up to about 76 µM; % of control where 0% means no effect; nearly all actives have a fitted effect of over 35% in size
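Stably transfected U87-MG human glioma cells carrying a GRP78-based luminescent sensor were seeded at 1000 cells/well, pin-dosed with compounds and incubated 16 h. Luciferase reagent was then added, and end-point luminescence was read after 10 min at room temperature.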
G9a block: qHTS Assay for Inhibitors of Histone Lysine Methyltransferase G9a; Histone-lysine N-methyltransferase EHMT2 (Homo sapiens), Q96KQ7; 8.8% of 350,000 active; Potency, µM (series often up to 102 µM), without a hit: top-dose activity, negative = inhibition, actives largely listed as inhibitors; AID 504332, 2011; G9a H3K9 monomethylation, AlphaScreen, 2 h; also: % is scaled to controls: 0 for no effect and ±100 for the full control effect; nearly all actives have a fitted effect of over 75% in size
Target sequence (Q96KQ7 913-1193 limits assumed): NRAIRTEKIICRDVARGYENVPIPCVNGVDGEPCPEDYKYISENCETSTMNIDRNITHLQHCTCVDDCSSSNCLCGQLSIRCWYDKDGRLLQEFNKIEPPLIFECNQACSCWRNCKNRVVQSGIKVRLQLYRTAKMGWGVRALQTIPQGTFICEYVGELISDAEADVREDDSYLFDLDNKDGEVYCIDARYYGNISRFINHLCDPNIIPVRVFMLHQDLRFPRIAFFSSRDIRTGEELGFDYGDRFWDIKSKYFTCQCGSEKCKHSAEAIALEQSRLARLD
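Methyltransferase reactions run at room temperature for 2 h (20 nM enzyme, 500 nM biotin-H3K9 peptide, 20 uM SAM) after a 15 min compound preincubation; product detected by AlphaScreen beads and anti-H3K9me1 antibody.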
VDR inhibitor: Inhibitors of the vitamin D receptor (VDR): qHTS. VDR-SRC2-3 peptide fluorescence polarization, 2 h. Potency, µM, inactives show max response, negative = inhibition, usual class: inhibitors. 0.93% of 400,000 active. AID 504847, 2011; also: % is scaled to controls: 0 for no effect and ±100 for the full control effect
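FP read-out; VDR + SRC2-3 coactivator peptide; 23 nl compound by pintool; 2 h RT incubation; reagents held at 4 deg C, protected from light.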
Numbers without * were called inactive; ? = inconclusive; · = no result shown; ! = a repeat was not active; [ ] = remark or other dose. Calls follow the shape of the dose curve; as a rule, active = well fitted curve in the direction sought with a large enough effect; inconclusive = small, poorly fitted or top-dose-only effect, or another doubt; inactive = no such curve, though single readings can be large; an effect the other way counts as inactive or inconclusive. Potency is read from the fitted curve at half-maximal effect.

SMILES | Sfp PPTase inh | ALOX12 inh | Glioma ERSR ind | G9a block | VDR inhibitor
Cc1ccccc1-c1cc(C(=O)N2CCCC2)c2ccccc2n1 | -5% | -25% | -5% | 40µM* | ?
CC(=O)c1ccc(O)c(CSc2nncn2C)c1 | 15% | -2% | -4% | -2% | 17%
CCC(=O)c1ccc(OCC(=O)Nc2cc(S(=O)(=O)N3CCCCC3)ccc2N2CCN(CC)CC2)cc1 | · | ? | -3% | 10µM* | -7%
CCC1(c2ccccc2)NC(=S)N(c2ccc(C)c(C)c2)N1 (configuration not stated) | 8.9µM* | ? | 1% | 7.9µM* | -27%
COc1ccc(C(=O)/C(=C/c2ccccn2)c2nc3ccccc3o2)cc1OC | · | -1% | · | · | ·
Cc1cccc(CS(=O)(=O)N2CCC(C(=O)Nc3ccc(CSc4ccccc4)cc3)CC2)c1 | · | 19% | · | · | ·
CCOc1cc(C2Sc3ccccc3NC3=C2C(=O)c2ccccc23)ccc1O (configuration not stated) | · | ? | 1% | 13µM* | -10%
CC(CCc1ccccc1)NC(=O)c1cc(Cl)ccn1 (configuration not stated) | · | -41% | · | · | ·
CCN(CC(=O)Nc1ccc(N2CCOCC2)cc1)Cc1nc2ccccc2c(=O)[nH]1 | ? | -11% | -3% | -50% | 15%
Cc1ccc(C(=O)OCC(=O)c2ccc(CC(=O)N3CCOCC3)s2)c(C)c1 | · | · | 0% | 45µM* | -8%
CCOC(=O)CN1NC2(CCC(C(C)(C)C)CC2)NC1=S (configuration not stated) | 22µM* | ? | -2% | 14%[12.7 µM] | 9%
O=C(OCc1noc(-c2ccco2)n1)c1cc(Br)c[nH]1 | · | 25µM* | · | · | ·
COc1ccc(/C=C2\C(=O)ON=C2c2cccc([N+](=O)[O-])c2)cc1 | 56µM* | 32µM* | · | 18µM* | ·
CCS(=O)(=O)N1CC2(CN(Cc3ccc4c(c3)OCO4)[C@@H](CO)c3[nH]c4cc(OC)ccc4c32)C1 | · | 14µM* | · | · | ·
Cn1nnc(C(O)CN2CCOCC2)n1 (configuration not stated) | 0% | 34% | -3% | 79µM* | 0%
Cn1cnc(Sc2ncnc3nc[nH]c23)c1[N+](=O)[O-] | 40µM* | 7% | -5% | · | 9%
CCSc1nc2c(c(=O)[nH]c(=O)n2C)n1CC(O)COc1ccc(Cl)cc1 (configuration not stated) | · | -18% | -4% | 1%[59 µM] | -12%
COc1cc(OC)cc(C(=O)N[C@H](C(=O)OCC(=O)c2ccc3c(c2)NC(=O)CO3)C(C)C)c1 | -7% | 0% | -3% | -34%[12.7 µM] | 4%
COc1ccc(C(=S)N2CCN(c3cccc(Cl)c3)CC2)c(OC)c1 | 18µM* | ? | -4% | 10µM* | ?
Cc1noc(C(C)C)c1C(=O)NCc1ccc(OC(C)C)nc1 | · | 2% | · | · | ·
Cc1cc(C)cc(OC(C)C(=O)Nc2cccc3cccnc23)c1 (configuration not stated) | · | 47% | · | · | ·
CCc1ccc(NS(=O)(=O)c2ccc3oc(=O)c4ncn(CC)c4c3c2)cc1 | · | ? | -11% | 10µM* | -6%
CNC(=S)N/N=C(/C)c1ccc([N+](=O)[O-])cc1 | · | 0% | · | · | ·
CC(=O)Nc1ccc(NC(=O)CSc2ccc(-c3cccs3)nn2)cc1 | -17% | -3% | -2% | 10% | -1%
O=C(CSc1nc2ccc(Cl)cc2[nH]1)Nc1ccc2[nH]c(=O)[nH]c2c1 | · | -25% | -4% | 5.6µM* | -15%
SMILES | Sfp PPTase inh | ALOX12 inh | Glioma ERSR ind | G9a block | VDR inhibitor
Cc1nnc(N=c2ssnc2Cl)o1 | · | 3.2µM* | -3% | 3%[0.501 µM] | ?
COC(=O)c1ccc(NC(=O)Cn2nc(-n3nc(C)cc3C)ccc2=O)cc1 | · | -20% | · | · | ·
COc1cc(/C=C2/CCCC(C(=O)C(F)(F)F)=C2O)ccc1O | -29% | 0% | 2% | -126%[59 µM] | -3%
NNC(=O)CS(=O)(=O)CS(=O)(=O)CC(=O)NN | -12% | 11% | -3% | 3.2µM* | -1%
COc1cc2nc(N(CCCN(C)C)C(=O)c3ccc(S(=O)(=O)N4CCc5ccccc5C4)cc3)sc2cc1OC | · | ? | -5% | 40µM* | 3%
CCC(C)C(=O)NCc1cccc(COC)c1 (configuration not stated) | · | 39% | · | · | ·

Source: PubChem BioAssay (National Center for Advancing Translational Sciences (NCATS))
